Results filed as inconclusive are left out. Where a call stands in place of a potency, no number is given. Unmarked numbers belong to inactive results. Active and inactive are the calls of the source. The call rests on the fitted dose curve; in most records, active means well fitted curve in the direction sought with a large enough effect; inconclusive means small, poorly fitted or top-dose-only effect, or another doubt; inactive means no such curve, though single readings can be large; an effect the other way counts as inactive or inconclusive.
Columns and labels:
[1] = biological target: Rap guanine nucleotide exchange factor 3 (Homo sapiens) (UniProt O95398); assay: Confirmatory qHTS for antagonist of cAMP-regulated guanine nucleotide exchange factor 3 (EPAC1) (AID 1645880); conditions: EPAC1 Rap1B-BODIPY-GDP exchange, fluorescence; series mostly up to 115 µM; further: nearly all actives have a fitted effect of over 55% in size; further: potency means the concentration at half of the fitted maximal effect
Rap guanine nucleotide exchange factor 3 (Homo sapiens), sequence (O95398 whole entry, looked up): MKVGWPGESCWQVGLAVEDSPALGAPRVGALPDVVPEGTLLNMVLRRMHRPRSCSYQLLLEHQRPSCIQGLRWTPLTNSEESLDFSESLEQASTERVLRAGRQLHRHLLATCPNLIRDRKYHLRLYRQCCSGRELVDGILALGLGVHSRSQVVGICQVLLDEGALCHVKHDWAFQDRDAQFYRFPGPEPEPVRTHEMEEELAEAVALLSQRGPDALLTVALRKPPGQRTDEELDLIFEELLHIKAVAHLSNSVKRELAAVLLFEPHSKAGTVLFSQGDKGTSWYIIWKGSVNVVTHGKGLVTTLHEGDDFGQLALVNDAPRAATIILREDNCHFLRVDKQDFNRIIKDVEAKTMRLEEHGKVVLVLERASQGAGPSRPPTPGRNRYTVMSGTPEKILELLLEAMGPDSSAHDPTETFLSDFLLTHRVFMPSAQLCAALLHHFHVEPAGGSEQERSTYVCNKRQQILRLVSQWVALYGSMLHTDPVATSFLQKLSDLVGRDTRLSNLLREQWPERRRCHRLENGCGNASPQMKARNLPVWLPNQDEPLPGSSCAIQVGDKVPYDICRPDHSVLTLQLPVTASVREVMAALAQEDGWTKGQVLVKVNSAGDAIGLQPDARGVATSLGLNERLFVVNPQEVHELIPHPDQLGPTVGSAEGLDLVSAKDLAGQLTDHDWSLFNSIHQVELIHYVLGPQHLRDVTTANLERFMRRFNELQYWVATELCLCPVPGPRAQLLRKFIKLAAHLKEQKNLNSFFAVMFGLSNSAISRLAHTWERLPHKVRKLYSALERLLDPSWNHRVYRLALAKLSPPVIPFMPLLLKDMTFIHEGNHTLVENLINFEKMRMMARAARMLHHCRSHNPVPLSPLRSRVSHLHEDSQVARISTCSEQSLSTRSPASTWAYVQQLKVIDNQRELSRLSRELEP
Procedure, shortened: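 Released BODIPY-GDP fluoresces less than Rap1-bound BODIPY-GDP; the signal is followed at 480/540 nm at 5-min intervals over 30 min, after 5 min at room temperature. Reactions contain 100 nM EPAC1, 250 nM RAP1B-BODIPY-GDP and 50 uM GDP; results are normalized to ATA and DMSO.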

[2] = biological target: Rap guanine nucleotide exchange factor 3 (Homo sapiens) (UniProt O95398); assay: Confirmatory qHTS for agonist of cAMP-regulated guanine nucleotide exchange factor 3 (EPAC1) (AID 1645881); conditions: EPAC1 Rap1B BODIPY-GDP exchange fluorescence; series mostly up to 154 µM;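 further: EPAC1 catalysed release of BODIPY-GDP from Rap1B seen as fluorescence loss; nearly all actives have a fitted effect of over 75% in size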
[3] = biological target: Rap guanine nucleotide exchange factor 4 (Homo sapiens) (UniProt Q8WZA2); assay: Confirmatory qHTS for agonist of cAMP-regulated guanine nucleotide exchange factor 4 (EPAC2) (AID 1645884); conditions: EPAC2 GEF activity, Rap1B-BODIPY-GDP fluorescence; series mostly up to 154 µM;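 further: nucleotide exchange releases bodipy-GDP from Rap1 and this lowers its fluorescence; nearly all actives have a fitted effect of over 65% in size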
Rap guanine nucleotide exchange factor 4 (Homo sapiens), sequence (Q8WZA2 whole entry, looked up): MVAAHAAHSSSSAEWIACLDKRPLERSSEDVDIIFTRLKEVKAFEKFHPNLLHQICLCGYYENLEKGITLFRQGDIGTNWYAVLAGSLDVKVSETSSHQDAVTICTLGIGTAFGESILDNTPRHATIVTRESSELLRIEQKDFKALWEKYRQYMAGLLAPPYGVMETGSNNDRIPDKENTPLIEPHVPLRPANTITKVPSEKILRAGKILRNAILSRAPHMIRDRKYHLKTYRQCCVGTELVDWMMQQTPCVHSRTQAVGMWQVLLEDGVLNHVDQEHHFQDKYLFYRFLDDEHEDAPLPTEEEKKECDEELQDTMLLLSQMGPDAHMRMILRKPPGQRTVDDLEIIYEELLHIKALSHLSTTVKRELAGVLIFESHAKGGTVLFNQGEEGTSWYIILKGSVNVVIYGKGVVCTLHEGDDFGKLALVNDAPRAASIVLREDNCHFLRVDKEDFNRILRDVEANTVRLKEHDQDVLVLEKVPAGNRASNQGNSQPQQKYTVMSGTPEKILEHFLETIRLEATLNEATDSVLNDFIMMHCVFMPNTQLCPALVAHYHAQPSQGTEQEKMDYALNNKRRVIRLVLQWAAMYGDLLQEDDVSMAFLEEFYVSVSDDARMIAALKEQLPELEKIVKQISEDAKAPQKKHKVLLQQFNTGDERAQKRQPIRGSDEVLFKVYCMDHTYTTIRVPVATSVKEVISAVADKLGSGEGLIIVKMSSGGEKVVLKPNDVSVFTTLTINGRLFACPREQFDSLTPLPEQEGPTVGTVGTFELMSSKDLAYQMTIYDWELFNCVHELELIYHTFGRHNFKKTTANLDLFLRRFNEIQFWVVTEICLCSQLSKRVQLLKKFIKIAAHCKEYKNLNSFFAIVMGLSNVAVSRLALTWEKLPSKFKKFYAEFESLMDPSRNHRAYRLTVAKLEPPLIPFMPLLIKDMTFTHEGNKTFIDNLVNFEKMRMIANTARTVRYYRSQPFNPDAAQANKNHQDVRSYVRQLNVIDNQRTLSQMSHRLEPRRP

[4] = biological target: Rap guanine nucleotide exchange factor 4 (Homo sapiens) (UniProt Q8WZA2); assay: Confirmatory qHTS for antagonist of cAMP-regulated guanine nucleotide exchange factor 4 (EPAC2) (AID 1645885); conditions: EPAC2 Rap1B-BODIPY-GDP exchange fluorescence, biochemical; series mostly up to 12.7 µM; further: nearly all actives have a fitted effect of over 25% in size; further: potency means the concentration at half of the fitted maximal effect
[5] = biological target: Rap guanine nucleotide exchange factor 3 (Homo sapiens) (UniProt O95398); assay: Counterscreen qHTS for antagonist of cAMP-regulated guanine nucleotide exchange factor 3 (EPAC1) (AID 1645888); conditions: Rap1B-BODIPY-GDP nucleotide exchange, fluorescence; series mostly up to 154 µM
Procedure, shortened: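 Rap1B–BODIPY-GDP (250 nM) with 50 uM GDP; compounds pin-transferred to 9.74 nM–152 uM final (activator) or from 7.32 nM upwards (inhibitor). Fluorescence Ex/Em 480/540 nm read at 5 and 30 min, then after adding cAMP or buffer, at room temperature.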

Row | SMILES | Potency [1] | Potency [2] | Potency [3] | Potency [4] | Potency [5] | activation [3] | activity change, negative = inhibition [5] | outcome [4]
1 | O=C(NCCS(=O)(=O)N1CCN(c2cccc(Cl)c2)CC1)c1ccc2c(c1)OCO2 | inactive | inactive | inactive | inactive | inactive |  |  | 
2 | COc1ccc(NC(=O)C2=NN(c3ccccc3)C(=O)CC2)cn1 | inactive | inactive | inactive | inactive | inactive |  |  | 
3 | COC(=O)c1c(SC)nc2ccccc2c1OCc1cccc(C)c1 | inactive | inactive | inactive | inactive | inactive |  |  | 
4 | Oc1ccc(-c2c(-c3ccsc3)sc3ccccc23)cc1 | inactive | inactive |  | inactive |  | 2.53% [at 17.1 µM, percent relative to cAMP agonist control] | -8.26% [at 30.8 µM] | 
5 | Nc1nc2c(ncn2[C@@H]2O[C@H](CNCc3ccccc3)[C@@H](O)[C@H]2O)c(=O)[nH]1 | inactive | inactive | inactive | inactive | inactive |  |  | 
6 | CCOc1c(Cl)cc(Cl)cc1CNCCSc1nnnn1C | inactive | inactive | inactive | inactive | inactive |  |  | 
7 | CCc1ccc(/C=C2\SC(=S)N(CCC(=O)Nc3cc(C)on3)C2=O)cc1 | inactive | inactive | inactive | inactive | inactive |  |  | 
8 | Cc1nc(SCC(=O)N2CCCCCC2)[nH]c(=O)c1C | inactive | inactive | inactive | inactive | inactive |  |  | 
9 | COC(=O)c1cc2oc(C)cc2n1Cc1ccccc1Cl | inactive | inactive | inactive | inactive | inactive |  |  | 
10 | CCCCCC(=O)Nc1ccc(C2C(=O)c3ccccc3C2=O)cc1 | inactive | inactive | inactive | inactive | inactive |  |  | 
11 | O=C(NCCN1CCCC1)C(c1ccccc1)c1ccccc1 | inactive | inactive | inactive | inactive | inactive |  |  | 
12 | CCOC(=O)C1=C(C)Nc2nnnn2C1c1ccc(OC)c(Br)c1 (stereo not given) | inactive | inactive |  | inactive |  | 8.47% [at 17.1 µM, percent relative to cAMP agonist control] | 1.39% [at 30.8 µM] | 
13 | Cc1ccccc1NC1=C/C(=N\S(=O)(=O)c2ccc(C(=O)O)cc2)c2ccccc2C1=O | 14.1 µM (active) | inactive |  | inactive |  | 1.42% [at 17.1 µM, percent relative to cAMP agonist control] | -15% [at 30.8 µM] | 
14 | COCC(=O)Oc1c(Sc2ccc(C)cc2)c(C)nn1C(C)(C)C | inactive | inactive | inactive | inactive | inactive |  |  | 
15 | COc1ccc(S(=O)(=O)N2CCOC23CCN(S(=O)(=O)c2cc(F)ccc2F)CC3)cc1 | inactive | inactive |  | inactive |  | 4.71% [at 17.1 µM, percent relative to cAMP agonist control] | -8.89% [at 30.8 µM] | 
16 | CC1(C)CC(=O)C2=C(C1)c1c(ccc3ccccc13)NC2c1cc([N+](=O)[O-])cc([N+](=O)[O-])c1O (stereo not given) | 9.53 µM (active) | inactive | inactive | 26.9 µM (active) | inactive |  |  | 
17 | COc1ccc(-c2cc(OC(=O)c3ccc(Cl)cc3)c3c(C)oc(C)c3c(=O)c2)cc1 | 75.7 µM (active) | inactive | inactive | inactive | inactive |  |  | 
18 | Nn1cnnc1N/N=C/c1ccc(Cl)c([N+](=O)[O-])c1 | inactive | inactive | inactive | inactive | inactive |  |  | 
19 | O=C(c1ccccc1)c1ccc2nc(-c3ccco3)c(-c3ccco3)nc2c1 | 4.78 µM (active) | inactive | inactive | inactive | inactive |  |  | 
20 | COc1cc(/C=N/NC(=O)c2ccccn2)ccc1OC(=O)c1ccc(Br)cc1 | inactive | inactive | inactive | inactive | inactive |  |  | 
21 | C=CCn1c(SCC(=O)Nc2sccc2C(N)=O)nc2sc(CC)cc2c1=O | inactive | inactive |  | inactive |  | 6.26% [at 17.1 µM, percent relative to cAMP agonist control] | -8.95% [at 30.8 µM] | 
22 | CN1OC[C@@H]2CN(C(=O)CCc3ccccc3)[C@H](c3cccc(-c4ccc(C#N)cc4)c3)C[C@@H]21 | inactive | inactive | inactive | inactive | inactive |  |  | 
23 | CCOc1ccc(C(=O)NCC(=O)NCC(c2ccco2)N2CCCCC2)cc1OCC (stereo not given) | inactive | inactive |  | inactive |  | -0.0767% [at 17.1 µM, percent relative to cAMP agonist control] | -4.11% [at 30.8 µM] | 
24 | N#CCC(=O)Nc1sc2c(c1C(N)=O)CCCC2 | inactive | inactive |  | inactive |  | 10.1% [at 17.1 µM, percent relative to cAMP agonist control] | -6.4% [at 30.8 µM] | 

Row | SMILES | Potency [1] | Potency [2] | Potency [3] | Potency [4] | Potency [5] | activation [3] | activity change, negative = inhibition [5] | outcome [4]
25 | CCN(CC)S(=O)(=O)c1cccc(-c2nnc(SCC(N)=O)n2C)c1 | inactive | inactive | inactive | inactive | inactive |  |  | 
26 | Cc1c(C(=O)NCc2ccc(F)cc2)sc(=O)n1Cc1ccccc1F | inactive | inactive | inactive | 67.5 µM (active) | inactive |  |  | 
27 | COc1ccc(/C=C/C(=O)c2ccncc2)c2ccccc12 | inactive | inactive |  | inactive |  | -6.66% [at 17.1 µM, percent relative to cAMP agonist control] | -0.831% [at 30.8 µM] | 
28 | CC(=Cc1ccccc1)C=C1SC(=S)N(CCCC(=O)Nc2ccc(C(=O)O)c(O)c2)C1=O | 37.9 µM (active) | inactive | inactive | inactive | inactive |  |  | 
29 | CCOc1cc(/C=C2\SC(=S)N(NS(=O)(=O)c3ccccc3)C2=O)ccc1O | 33.8 µM (active) | inactive | inactive | 42.6 µM (active) | inactive |  |  | 
30 | O=c1cc(O)c2sc3nc(-c4cccnc4)cc(C(F)(F)F)c3c2[nH]1 | inactive | inactive | inactive | inactive | inactive |  |  | 
31 | COc1ccc(NC(=O)c2c[nH]n3c(=O)cc(C4CCN(C(=O)OC(C)(C)C)CC4)nc23)cc1Cl | 67.5 µM (active) | inactive | inactive | inactive | inactive |  |  | 
32 | Cc1cn2c(=O)cc(COC(=O)c3ccc(NC(=O)C(C)Oc4ccccc4)cc3)nc2s1 (stereo not given) | inactive | inactive | inactive | inactive | inactive |  |  | 
33 | COc1ccc(N2CCN(C(=O)c3noc4c3CCCCC4)CC2)cc1 | inactive | inactive | inactive | inactive | inactive |  |  | 
34 | COc1cccc(CNC(=O)CCCn2nc(C)c3c(C)n(-c4ccc(C)cc4)nc3c2=O)c1OC | inactive | inactive | inactive | inactive | inactive |  |  | 
35 | COC1=NC(=C(c2ccccc2)c2ccccc2)OC1=O | 19 µM (active) | inactive | inactive | 47.8 µM (active) | inactive |  |  | 
36 | CCc1nn2c(-c3ccccc3OC)ccnc2c1-c1ccccc1 | inactive | inactive | inactive |  | inactive |  |  | inactive [at 12.7 µM]
37 | COc1ccc(OC)c(Nc2ncc3c(n2)CCN(Cc2cc(OC)c(OC)c(OC)c2)C3)c1 | inactive | inactive | inactive | inactive | inactive |  |  | 
38 | CCSc1nc2ccccc2c(=O)n1C1CCOC(C)(C)C1 (stereo not given) | inactive | inactive | inactive | inactive | inactive |  |  | 
39 | CSCc1cc(N(C)c2ccccc2)nc(-c2ccccc2)n1 | inactive | inactive | inactive | 6.01 µM (active) | inactive |  |  | 
40 | CCCN(CCC)Cc1cc(=O)oc2cc(C)cc(C)c12 | inactive | inactive | inactive | 12 µM (active) | inactive |  |  | 
41 | N#CC(=Cc1ccc(-c2ccccc2)cc1)C(=O)c1ccccc1 | 39.8 µM (active) | inactive |  | inactive |  | 0.543% [at 17.1 µM, percent relative to cAMP agonist control] | -16.6% [at 30.8 µM] | 
42 | COc1ccc(C2=Cc3ccccc3C(CC(=O)C3CC3)N2c2ccc(C#CCCO)cc2)cc1 (stereo not given) | inactive | inactive |  | inactive |  | 14.6% [at 17.1 µM, percent relative to cAMP agonist control] | -1.57% [at 30.8 µM] | 
43 | Cn1cccc1C(=O)NC(=O)COC(=O)c1cc(S(=O)(=O)N2CCCCC2)ccc1Cl | inactive | inactive | inactive | inactive | inactive |  |  | 
44 | Cc1nc(Cl)sc1C(=O)NC(C)c1ccc(Cl)cc1 (stereo not given) | inactive | inactive | inactive | inactive | inactive |  |  | 
45 | COc1cc(Cl)c(C)cc1NC(=O)CSc1cc(Cl)ccc1Cl | 67.5 µM (active) | inactive | inactive | inactive | inactive |  |  | 
46 | COC1C(CO)OC(n2c3c(Cl)cccc3c3c4c(c5c6cccc(Cl)c6[nH]c5c32)C(=O)NC4=O)C(O)C1O (stereo not given) | inactive | inactive | inactive | inactive | inactive |  |  | 
47 | CCOc1ncccc1C(=O)Nc1ccc(C)c(S(=O)(=O)N2CCCCCC2)c1 | inactive | inactive | inactive | inactive | inactive |  |  | 

Reference: PubChem BioAssay (NCATS)
